# Values joined by “and” are separate entries in the source; they are usually repeats but may differ in a detail not shown here. Equal values may be shown once. Active and inactive are the calls of the source. Where a call stands in place of a potency, no number is given. Unless noted, the call rests on the fitted dose curve.
# Target: KiSS-1 receptor (Homo sapiens) (UniProt Q969F8)
# Assay: Human kisspeptin (KISS1R) small molecule agonists, calcium flux assay in KISS1R-HEK293 cells (AID 1920064; active means well fitted activation curve with a large enough effect in the repeat runs)
# Settings: KISS1R-HEK293, calcium flux fluorescence, agonist; series mostly up to 76.8 µM
# Procedure, shortened: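 After overnight (18 h) culture at 37 C/5% CO2, human KISS1R-HEK293 cells received calcium dye for 1 h, then test compound; emission at 540 nm (excitation 480 nm) was tracked for 3 min.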
# Potency means the concentration at half of the fitted maximal effect.
# KiSS-1 receptor (Homo sapiens), sequence (Q969F8 whole entry, looked up): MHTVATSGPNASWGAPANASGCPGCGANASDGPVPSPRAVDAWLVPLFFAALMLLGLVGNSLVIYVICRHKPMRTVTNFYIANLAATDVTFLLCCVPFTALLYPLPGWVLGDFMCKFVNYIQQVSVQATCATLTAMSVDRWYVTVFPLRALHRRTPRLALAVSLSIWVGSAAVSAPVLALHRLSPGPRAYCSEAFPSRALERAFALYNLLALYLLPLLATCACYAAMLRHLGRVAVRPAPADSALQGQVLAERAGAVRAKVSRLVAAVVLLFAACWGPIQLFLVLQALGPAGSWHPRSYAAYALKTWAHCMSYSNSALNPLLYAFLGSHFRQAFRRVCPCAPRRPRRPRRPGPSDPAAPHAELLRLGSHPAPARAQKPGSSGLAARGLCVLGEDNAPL
row,SMILES,Potency
1,CCCCCCCCCCCCOCC1CO1 (stereo not drawn),inactive
2,CCC/C=C/C=O,inactive
3,CCCCC(CC)COC(C)=O (stereo not drawn),inactive
4,NC[C@H](O)c1ccc(O)c(O)c1,inactive
5,CC/C=C\C/C=C\C/C=C\CCCCCCCC(=O)O,inactive
6,OCCNCCO,inactive
7,CCCCC(CC)COP(=O)(O)OCC(CC)CCCC (stereo not drawn),inactive
8,OC[C@H]1O[C@@H]2O[C@H]3[C@H](O)[C@@H](O)[C@@H](O[C@H]4[C@H](O)[C@@H](O)[C@@H](O[C@H]5[C@H](O)[C@@H](O)[C@@H](O[C@H]6[C@H](O)[C@@H](O)[C@@H](O[C@H]7[C@H](O)[C@@H](O)[C@@H](O[C@H]1[C@H](O)[C@H]2O)O[C@@H]7CO)O[C@@H]6CO)O[C@@H]5CO)O[C@@H]4CO)O[C@@H]3CO,inactive
9,O=c1[nH]cnc2[nH]ncc12,inactive
10,Oc1ccc2cc(SSc3ccc4cc(O)ccc4c3)ccc2c1,inactive
11,O=C(O)c1ccc(C(=O)O)c(C(=O)O)c1,inactive
12,O=C1c2ccccc2CCc2ccccc21,inactive
13,CCN(CC)c1ccc(C(=O)c2ccccc2C(=O)O)c(O)c1,inactive
14,Clc1ccc2c(c1)C(N1CCNCC1)=Nc1ccccc1O2,inactive
15,C=CC(=O)NCOCCCC,inactive
16,N[C@@H](Cc1c[nH]c2ccc(O)cc12)C(=O)O,inactive
17,O=[N+]([O-])c1ccc2nc[nH]c2c1,inactive
18,CN=C(NC#N)NCCSCc1nc[nH]c1C,inactive
19,O=C(O)c1ccccc1C(c1ccc(O)cc1)c1ccc(O)cc1,inactive
20,CN(Cc1cnc2nc(N)nc(N)c2n1)c1ccc(C(=O)N[C@@H](CCC(=O)O)C(=O)O)cc1,inactive

row,SMILES,Potency
1,CCCCCCCCCCCCCC[P+](CCCC)(CCCC)CCCC,inactive
2,CC1COc2ccccc2N1C(=O)C(Cl)Cl (stereo not drawn),inactive
3,OC1CCCC1,inactive
4,C[C@]12CCC(=O)C=C1CC[C@@H]1[C@@H]2[C@@H](O)C[C@@]2(C)[C@H]1CC[C@]2(O)C(=O)CO,inactive
5,S=C(NC1CCCCC1)NC1CCCCC1,inactive
6,CC(C)c1ccc(S(=O)(=O)O)cc1,inactive
7,CC(C)CC(C)O (stereo not drawn),inactive
8,C[N+](C)(C)CCO,inactive
9,OCC(CO)(CO)CO,inactive
10,CC1(C)O[C@@H]2C[C@H]3[C@@H]4C[C@H](F)C5=CC(=O)C=C[C@]5(C)[C@@]4(F)[C@@H](O)C[C@]3(C)[C@]2(C(=O)CO)O1,inactive
11,CC(C)OC(=O)C(C)(C)Oc1ccc(C(=O)c2ccc(Cl)cc2)cc1,inactive
12,CCCCCCCCCCCC(=O)N(C)CC(=O)O,inactive
13,O=C(COc1ccc(Cl)cc1)N1CCN(Cc2ccc3c(c2)OCO3)CC1,inactive
14,CCC(=O)O[C@H]1[C@H](O[C@@H]2[C@@H](C)[C@H](O[C@H]3C[C@@](C)(OC)[C@@H](O)[C@H](C)O3)[C@@H](C)C(=O)O[C@H](CC)[C@@](C)(O)[C@H](O)[C@@H](C)C(=O)[C@H](C)C[C@@]2(C)O)O[C@H](C)C[C@@H]1N(C)C,inactive
15,O=C1OC2(c3ccccc31)c1cc(Br)c(O)c(Br)c1Oc1c2cc(Br)c(O)c1Br,39.5 µM (active) and 44.9 µM (active) and 23.9 µM (active)
16,Cc1cc(OCCOCC[N+](C)(C)Cc2ccccc2)ccc1C(C)(C)CC(C)(C)C,inactive
17,NCCNCCNCCNCCN,inactive
18,CC(=O)OC1CC(C)OC(C)O1 (stereo not drawn),inactive
19,O=C1CC2(CCCC2)CC(=O)N1CCCCN1CCN(c2ncccn2)CC1,inactive

# Test system: not listed separately
# Assay: G protein-coupled receptor (GPCR) small molecule agonists, calcium flux assay: HEK293 wild type cell line counter screen (AID 1920065)
# Settings: HEK293 WT calcium flux, fluorescence, agonist mode; series mostly up to 57.6 µM
# Procedure, shortened: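 Following 18 h incubation at 37 C/5% CO2, plates got calcium dye for 1 h; compounds, ATP or DMSO were then pinned in and fluorescence followed kinetically (480/540 nm).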
row,SMILES,Potency
1,CCCCCCCCCCCCOCC1CO1 (stereo not drawn),inactive
2,CCC/C=C/C=O,inactive
3,CCCCC(CC)COC(C)=O (stereo not drawn),inactive
4,NC[C@H](O)c1ccc(O)c(O)c1,inactive
5,CC/C=C\C/C=C\C/C=C\CCCCCCCC(=O)O,inactive
6,OCCNCCO,inactive
7,CCCCC(CC)COP(=O)(O)OCC(CC)CCCC (stereo not drawn),inactive
8,OC[C@H]1O[C@@H]2O[C@H]3[C@H](O)[C@@H](O)[C@@H](O[C@H]4[C@H](O)[C@@H](O)[C@@H](O[C@H]5[C@H](O)[C@@H](O)[C@@H](O[C@H]6[C@H](O)[C@@H](O)[C@@H](O[C@H]7[C@H](O)[C@@H](O)[C@@H](O[C@H]1[C@H](O)[C@H]2O)O[C@@H]7CO)O[C@@H]6CO)O[C@@H]5CO)O[C@@H]4CO)O[C@@H]3CO,inactive
9,O=c1[nH]cnc2[nH]ncc12,inactive
10,Oc1ccc2cc(SSc3ccc4cc(O)ccc4c3)ccc2c1,inactive
11,O=C(O)c1ccc(C(=O)O)c(C(=O)O)c1,inactive
12,O=C1c2ccccc2CCc2ccccc21,inactive
13,CCN(CC)c1ccc(C(=O)c2ccccc2C(=O)O)c(O)c1,inactive
14,Clc1ccc2c(c1)C(N1CCNCC1)=Nc1ccccc1O2,inactive
15,C=CC(=O)NCOCCCC,inactive
16,N[C@@H](Cc1c[nH]c2ccc(O)cc12)C(=O)O,inactive
17,O=[N+]([O-])c1ccc2nc[nH]c2c1,inactive
18,CN=C(NC#N)NCCSCc1nc[nH]c1C,inactive
19,O=C(O)c1ccccc1C(c1ccc(O)cc1)c1ccc(O)cc1,inactive
20,CN(Cc1cnc2nc(N)nc(N)c2n1)c1ccc(C(=O)N[C@@H](CCC(=O)O)C(=O)O)cc1,inactive

row,SMILES,Potency
1,CCCCCCCCCCCCCC[P+](CCCC)(CCCC)CCCC,inactive
2,CC1COc2ccccc2N1C(=O)C(Cl)Cl (stereo not drawn),inactive
3,OC1CCCC1,inactive
4,C[C@]12CCC(=O)C=C1CC[C@@H]1[C@@H]2[C@@H](O)C[C@@]2(C)[C@H]1CC[C@]2(O)C(=O)CO,inactive
5,S=C(NC1CCCCC1)NC1CCCCC1,inactive
6,CC(C)c1ccc(S(=O)(=O)O)cc1,inactive
7,CC(C)CC(C)O (stereo not drawn),inactive
8,C[N+](C)(C)CCO,inactive
9,OCC(CO)(CO)CO,inactive
10,CC1(C)O[C@@H]2C[C@H]3[C@@H]4C[C@H](F)C5=CC(=O)C=C[C@]5(C)[C@@]4(F)[C@@H](O)C[C@]3(C)[C@]2(C(=O)CO)O1,inactive
11,CC(C)OC(=O)C(C)(C)Oc1ccc(C(=O)c2ccc(Cl)cc2)cc1,inactive
12,CCCCCCCCCCCC(=O)N(C)CC(=O)O,inactive
13,O=C(COc1ccc(Cl)cc1)N1CCN(Cc2ccc3c(c2)OCO3)CC1,inactive
14,CCC(=O)O[C@H]1[C@H](O[C@@H]2[C@@H](C)[C@H](O[C@H]3C[C@@](C)(OC)[C@@H](O)[C@H](C)O3)[C@@H](C)C(=O)O[C@H](CC)[C@@](C)(O)[C@H](O)[C@@H](C)C(=O)[C@H](C)C[C@@]2(C)O)O[C@H](C)C[C@@H]1N(C)C,inactive
15,O=C1OC2(c3ccccc31)c1cc(Br)c(O)c(Br)c1Oc1c2cc(Br)c(O)c1Br,35.2 µM (active) and 35.7 µM (active) and 16.9 µM (active)
16,Cc1cc(OCCOCC[N+](C)(C)Cc2ccccc2)ccc1C(C)(C)CC(C)(C)C,inactive
17,NCCNCCNCCNCCN,inactive
18,CC(=O)OC1CC(C)OC(C)O1 (stereo not drawn),inactive
19,O=C1CC2(CCCC2)CC(=O)N1CCCCN1CCN(c2ncccn2)CC1,inactive

# Reference: PubChem BioAssay (Tox21)
